# From the supplement of paper PMC7156485
# ± gives the standard deviation of the averaged measurements.
# Legend:
# Conditions in all cases: concentration: 10 µM; 24 h
# HCC1569 [1] = assay: cell number relative to DMSO (% of DMSO); higher = more cells (less growth inhibition / toxicity)
# Outline: (§1)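 Cell number or H1.0 nuclear intensity appears as percent of the plate control, based on the median of replicates. Measurements came from HCC1569 and TDF cells exposed in triplicate to compounds at 10 µM for 24 h at 37 °C, then imaged in six fields per well at ×10. Positional effects were smoothed out of HCC1569 values.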
# TDF [2] = assay: as above
# Outline: as §1
# TDF [3] = assay: H1.0 immunofluorescence intensity relative to DMSO (% of DMSO); higher = stronger H1.0 induction, active = 120 or more
# Outline: as §1
# HCC1569 [4] = assay: H1.0 immunofluorescence intensity relative to DMSO (% of DMSO); higher = stronger H1.0 induction, active = 140 or more
# Outline: as §1
# 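Wherever H1.0 immunofluorescence intensity relative to DMSO is given: TDF is a line of transformed human dermal fibroblasts of mesenchymal origin.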
# 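Wherever cell number relative to DMSO is given: TDF denotes transformed human dermal fibroblasts of mesenchymal origin.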
SMILES,cell number (HCC1569 [1]),cell number (TDF [2]),H1.0 immunofluorescence intensity (TDF [3]),H1.0 immunofluorescence intensity (HCC1569 [4])
Cn1ncnc1COc1nn2c(-c3c(F)cccc3F)nnc2cc1C1CCC1,102,100,93.6 (inactive),99.6 (inactive)
N#CC(C#N)=Cc1cc(O)c(O)c(O)c1 [Tyrphostin 25],91.1,89.8,102 (inactive),113 (inactive)
CN1CCC(c2c[nH]c3ccc(O)cc23)CC1.O=C(O)C=CC(=O)O,101,101,93.8 (inactive),82.3 (inactive)
"CCCN1CCOC2c3cc(O)ccc3OCC21.Cl (stereo not drawn) [S(+)-PD 128,907 hydrochloride]",103,104,93.3 (inactive),100 (inactive)
Cl.N[C@@H](CCl)C(=O)O [beta-Chloro-L-alanine hydrochloride],101,97.8,92.7 (inactive),91.9 (inactive)
Cl.O=C(O)Cc1cnc[nH]1 [Imidazole-4-acetic acid hydrochloride],105,107,93 (inactive),93.3 (inactive)
CN1C2CCC1CC(O)C2 (stereo not drawn) [Tropine],102,104,96.1 (inactive),90 (inactive)
COc1cc(C(O)CN)ccc1O.Cl (racemic),102,111,92.5 (inactive),94.7 (inactive)
Cl.Oc1ccc2c3c1OC1c4[nH]c5ccccc5c4CC4(O)C(C2)N(CC2CC2)CCC314 (stereo not drawn) [Naltrindole.HCl],103,99.3,93.2 (inactive),107 (inactive)
CC=C(C)C(=O)OC1C(C)=C2C(C1OC(=O)CCCCCCC)C(C)(OC(C)=O)CC(OC(=O)CCC)C1(O)C2OC(=O)C1(C)O (stereo not drawn) [Thapsigargin],62.4,44.2,130 (active),195 (active)
CCC(C)C=C(C)C=CC1=CC2=C(Cl)C(=O)C(C)(OC(C)=O)C(=O)C2=CO1 (stereo not drawn) [Sclerotiorin],97.9,96.1,95.7 (inactive),95.1 (inactive)
NC(=NCCCC(N)C(=O)O)N[N+](=O)[O-] [NG-Nitro-L-arginine],104,96.7,89.6 (inactive),90 (inactive)
CC1OC(C[N+](C)(C)C)CS1.[I-] (stereo not drawn) [OXA-22 iodide],99.8,116,97.2 (inactive),95.2 (inactive)
O=P([O-])(O)C(Cl)(Cl)P(=O)([O-])O.[Na+].[Na+] [Clodronic acid],101,101,93.4 (inactive),96.4 (inactive)
CN1C2CCC1CC(OC(=O)C(CO)c1ccccc1)C2 (stereo not drawn) [Hyoscyamine],102,98,97.8 (inactive),94.8 (inactive)
CCCCCC=CCC=CCC=CCC=CCCCC(=O)NCC(=O)O [N-Arachidonylglycine],108,98.1,95.7 (inactive),95.8 (inactive)
CCCCCC(C=CC=CCCCCCCCC(=O)O)OO (stereo not drawn),99.9,108,99.2 (inactive),94.4 (inactive)
O=C1CCCN1CC#CCN1CCCC1 [Oxotremorine],101,109,88.5 (inactive),102 (inactive)
"NC(Cn1oc(=O)[nH]c1=O)C(=O)O (single isomer, unassigned; (+)) [(+)-Quisqualic acid]",101,94.1,93.9 (inactive),103 (inactive)
CC12CCC(O)CC1CCC1C2CCC2(C)C(C3=CC(=O)OC3)C(O)CC12O (stereo not drawn) [Gitoxigenin],104,73.1,103 (inactive),81.4 (inactive)
"C[N+]1([O-])C2CC(OC(=O)C(CO)c3ccccc3)CC1C1OC12 (single isomer, unassigned; (-)) [(-)-Scopolamine N-oxide]",96.4,105,99.4 (inactive),102 (inactive)
Cl.O=C(OC1CCN(CCCl)CC1)C(c1ccccc1)c1ccccc1 [4-Diphenylacetoxy-N-(2-chloroethyl)piperidine hydrochloride],98.2,94.9,89.5 (inactive),87.6 (inactive)
CNCC(O)c1ccc(O)cc1 (racemic),108,111,91 (inactive),103 (inactive)
"CC1OC(OC2CC(O)C3(CO)C4C(O)CC5(C)C(C6=CC(=O)OC6)CCC5(O)C4CCC3(O)C2)C(O)C(O)C1O (single isomer, unassigned; (-)) [(-)-Ouabain]",49.5 ± 1.9,42.1 ± 1.4,119 (inactive),130 (inactive)
CC1=CC2c3cccc4[nH]cc(c34)CC2N(C)C1 (stereo not drawn) [Agroclavine],100,103,95.3 (inactive),98.1 (inactive)
NCCCP(=O)(O)O [3-Aminopropylphosphonic acid],97.9,90.3,95.4 (inactive),101 (inactive)

SMILES,cell number (HCC1569 [1]),cell number (TDF [2]),H1.0 immunofluorescence intensity (TDF [3]),H1.0 immunofluorescence intensity (HCC1569 [4])
CCCCCCCCCCCCCCC(Br)C(=O)O (stereo not drawn) [2-bromohexadecanoic acid],109,107,91.6 (inactive),94.5 (inactive)
Clc1ccc(C2CC3CCC2N3)cn1 (racemic),102,96.3,90.6 (inactive),81.4 (inactive)
O=[N+]([O-])c1ncc[nH]1 [Azomycin],100,92.6,97.8 (inactive),93.7 (inactive)
Cl.O=C(CCCN1CCC2(CC1)C(=O)N(CCc1ccc(N=C=S)cc1)CN2c1ccccc1)c1ccc(F)cc1 [N-(p-Isothiocyanatophenethyl)spiperone hydrochloride],82.7,74,128 (active),149 (active)
Cl.NCCc1ccc(S(=O)(=O)F)cc1 [4-(2-Aminoethyl)benzenesulfonyl fluoride hydrochloride],100,107,93.2 (inactive),88.6 (inactive)
"CCCCCC=CCC=CCC=CCCCCCCC(=O)NCCO [Anandamide (20:3,n-6)]",101,97.4,102 (inactive),103 (inactive)
CCC1(c2ccc(N)cc2)CCC(=O)NC1=O (racemic),98.8,109,85.7 (inactive),89.1 (inactive)
COc1ccc(C(=O)c2c(C)n(CCN3CCOCC3)c3ccccc23)cc1 [Pravadoline],110,96.5,98.4 (inactive),93.3 (inactive)
CCCN1CC(CSC)CC2c3cccc4[nH]cc(c34)CC21.CS(=O)(=O)O (stereo not drawn) [Pergolide mesylate],95.8,102,93.3 (inactive),112 (inactive)
CCC1(O)C(=O)OCc2c1cc1n(c2=O)Cc2cc3ccccc3nc2-1 [(S)-(+)-Camptothecin],54.2,26.9,126 (active),114 (inactive)
CCCCCCCCCCCCCCCC(=O)OCC(COP(=O)([O-])OCC[N+](C)(C)C)OC(C)=O (stereo not drawn),102,102,98.7 (inactive),101 (inactive)
"CC1C2Cc3ccc(O)cc3C1(C)CCN2CC1CC1 (single isomer, unassigned; (+)) [(+)-Cyclazocine]",102,92.2,96.9 (inactive),86.8 (inactive)
COc1ccc2c(c1)C(=Cc1cnc[nH]1)C(=O)N2,72.4,49.2,98.1 (inactive),107 (inactive)
CC1=C(C)C(=O)C(CCC(C)(O)CCCC(C)CCCC(C)CCCC(C)C)=C(C)C1=O (racemic),99,104,98.7 (inactive),101 (inactive)
COc1ccc2c(c1)[nH]c1c(C)nccc12 [Harmine],87.2 ± 2.5,94.9 ± 3.2,99.7 (inactive),106 (inactive)
CC(C)(C)c1cc(C=C(C#N)C#N)cc(Br)c1O,99.2,99.1,110 (inactive),99.8 (inactive)
CC1(O)CC23CC(O)C4(O)C(CC(O)C4(C)C)C(C)(O)C2CCC1C3O (stereo not drawn) [Grayanotoxin III],99.6,102,91.9 (inactive),88.2 (inactive)
Cl.c1ccc(C2CC2)c(OCC2=NCCN2)c1 [Cirazoline hydrochloride],102,109,90.7 (inactive),87.7 (inactive)
CCCCCCCCCCCCCCCCOCC(O)COP(=O)([O-])OCC[N+](C)(C)C (stereo not drawn),101,105,97.4 (inactive),104 (inactive)
CC1OC(=O)C2CC3CCCCC3C(C=CC3CCCC(C)N3C)C12 (stereo not drawn) [Himbacine],103,107,92.4 (inactive),87.4 (inactive)
Br.NCc1cc(=O)[nH]o1 [Muscimol hydrobromide],103,119,89.5 (inactive),91 (inactive)
CN1CCC2(CCN3CCc4c(oc5ccccc45)C3C2)N(C)C1=O.Cl (stereo not drawn),102,91,95 (inactive),110 (inactive)
COC1=CC(=O)OC(C=Cc2ccc3c(c2)OCO3)C1 (stereo not drawn) [Methysticin],106,106,90.6 (inactive),89 (inactive)
CN(C)C(=O)Oc1cccc([N+](C)(C)C)c1 [Neostigmine],104,112,96.8 (inactive),101 (inactive)
"C[C@]12CC[C@@H](O)C[C@@H]1CC[C@@H]1[C@@H]2CC[C@]2(C)[C@@H](O)CC[C@@H]12 [5alpha-Androstane-3alpha,17beta-diol]",103,104,97.3 (inactive),88.8 (inactive)
CC(C)C1(NC(=O)C2C=C3c4cccc5[nH]cc(c45)CC3N(C)C2)OC2(O)C3CCCN3C(=O)C(Cc3ccccc3)N2C1=O (stereo not drawn) [Ergocristine],102,109,92.8 (inactive),90.3 (inactive)
